# From PubChem BioAssay (NCATS)
# Inconclusive results are not listed. A number with no mark means an inactive call. The call rests on the fitted dose curve; in most records, active means well fitted cell-killing curve with a large enough effect; inconclusive means small, poorly fitted or top-dose-only effect; inactive means no such curve, though single readings can be large or run the other way.
# Assay: qHTS of pediatric cancer cell lines to identify multiple opportunities for drug repurposing: Primary screen for Rh41 cells (AID 1347108);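 further: luminescence drop marks cytotoxic hits; nearly all actives have a fitted effect of over 70% in size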
# Conditions: Rh41 rhabdomyosarcoma viability, CellTiter-Glo luminescence, 48 h; series mostly up to 46 µM; activity change, negative = cytotoxic: at the top concentration
# Method in brief: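 Cells plated at 500-1,000/well in growth medium, compounds added after 5 h. MIPE tested at 11 points (from 0.78 nM), NPC at 8 points (from 0.59 nM). CellTiter-Glo luminescence after 48 h; concentration-response curves from primary screen.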
row,Compound,"activity change, negative = cytotoxic"
1,FC1(F)C(F)(F)C(F)(F)C2(F)C(F)(F)C(F)(F)C(F)(F)C(F)(F)C2(F)C1(F)F (stereo unspecified),26.3%
2,Nc1nc(N)c(-c2ccccc2)s1,12.1%
3,C[N+]12CCC(CC1)C(OC(=O)C(O)(c1ccccc1)c1ccccc1)C2 (stereo unspecified),12%
4,NS(=O)(=O)c1ccc(Cl)c(S(N)(=O)=O)c1,8.79%
5,CCOc1ccccc1C(N)=O,3.53%
6,CCCCN=C(N)N=C(N)N,17.1%
7,COc1ccc(C(=O)c2ccccc2O)c(O)c1,11.5%
8,C[C@@H](O)[C@H]1C(=O)N2C(C(=O)O)=C(S[C@@H]3CN[C@H](CNS(N)(=O)=O)C3)[C@H](C)[C@H]12,13.1%
9,CCN(CC)CCNC(=O)COc1ccc(OC)cc1,6.93%
10,C[N+]1(CC2COC(c3ccccc3)(C3CCCCC3)O2)CCCCC1 (stereo unspecified),10.3%
11,CCCCNC(=O)NS(=O)(=O)c1ccc(N)cc1,23.4%
12,Cc1ccc(S(=O)(=O)NC(=O)NC2CCCC2)cc1,17.8%
13,NC1CCN(c2nc3c(cc2F)c(=O)c(C(=O)O)cn3-c2ccc(F)cc2F)C1 (stereo unspecified),18.3%
14,O=C(O)C1(C(=O)O)CCC1.[NH2-].[NH2-].[Pt+2],23.4%
15,CCc1ccc(C(=O)C(C)CN2CCCCC2)cc1 (stereo unspecified),1.28%
16,CC(=C(CCOC(=O)C(C)C)SSC(CCOC(=O)C(C)C)=C(C)N(C=O)Cc1cnc(C)nc1N)N(C=O)Cc1cnc(C)nc1N,18.8%
17,CCCCCCCCCCCCCCCC(=O)O,20.6%
18,CN1CCC(OC(c2ccccc2)c2ccccc2)CC1,17.2%

row,Compound,"activity change, negative = cytotoxic"
1,CCCCCCCCCCCCSCCOCCO,24.5%
2,CN(Cc1ccc(C(C)(C)C)cc1)Cc1cccc2ccccc12,12.6%
3,COc1cc(N)c(Cl)cc1C(=O)NC1CCN(Cc2ccccc2)CC1,4.98%
4,O=C(O)CCC(=O)Nc1ccc(S(=O)(=O)Nc2nccs2)cc1,3.01%
5,Cc1cc(CC(=O)O)c(C)n1-c1ccc(Cl)cc1,17%
6,Cc1ccc(-c2ncc(Cl)cc2-c2ccc(S(C)(=O)=O)cc2)cn1,8.63%
7,O=C(Nc1ccc([N+](=O)[O-])cc1)Nc1ccc([N+](=O)[O-])cc1,8.13%
8,O=C(CN1CCN(Cc2ccc3c(c2)OCO3)CC1)N1c2ccccc2Sc2ccccc21,6.21%
9,OCc1ccccn1,14.6%
10,COc1ccc(C(Cl)=C(c2ccc(OC)cc2)c2ccc(OC)cc2)cc1,-3.92%
11,N#C/C(=C1\SCC(c2ccccc2Cl)S1)n1ccnc1 (stereo unspecified),8.96%
12,CCN(CC)CCOC(=O)C(Cc1cccc2ccccc12)CC1CCCO1 (stereo unspecified),1.87%
13,CCN1CCCC(OC(=O)C(c2ccccc2)c2ccccc2)C1 (stereo unspecified),2.76%
14,NCCNC(=O)c1ccc(Cl)cn1,21.1%
15,CCN(CC)CCNC(=O)c1cc(Br)c(N)cc1OC,10%
16,CCOC(=O)c1c(N)sc2c1CCN(Cc1ccccc1)C2,-0.87%
17,CN1CCN(C2=Nc3ccccc3Sc3ccc(Cl)cc32)CC1,16.7%
18,CN1CCN(C2=Nc3cc(F)ccc3Cc3ccccc32)CC1,-14%
